Reference: PubChem BioAssay (NCI)
The panel holds about 83,000 compounds, 20% with a hit somewhere; the sample as a whole holds those more often.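 Testing used 96-well plates and a 48-hour single-concentration exposure. Example: -40 means 40% of the starting cells died.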 Values without a mark were called inactive. The source made the active and inactive calls. Rule for the calls: active = growth percent below 10; inactive = the rest.

Legend:
Experiment in all cases: NCI-60 one-dose screen, 48 h (100 = growth as untreated, 0 = no growth, -100 = all killed)
Conditions in all cases: 10 µM unless noted
NCI-H23 lung = test system: NCI-H23 lung
NCI-H226 lung = test system: NCI-H226 lung
NCI-H322M lung = test system: NCI-H322M lung
HOP-62 NSCLC = test system: HOP-62 NSCLC
NCI-H460 lung = test system: NCI-H460 lung
HOP-92 NSCLC = test system: HOP-92 NSCLC
NCI-H522 lung = test system: NCI-H522 lung
A549/ATCC NSCLC = test system: A549/ATCC NSCLC
786-0 renal = test system: 786-0 renal
COLO 205 colon = test system: COLO 205 colon

Row | SMILES | growth (NCI-H23 lung) | growth (NCI-H226 lung) | growth (NCI-H322M lung) | growth (HOP-62 NSCLC) | growth (NCI-H460 lung) | growth (HOP-92 NSCLC) | growth (NCI-H522 lung) | growth (A549/ATCC NSCLC) | growth (786-0 renal) | growth (COLO 205 colon)
1 | O=C(/C=C/c1ccccc1)n1c(-c2ccc(Cl)cc2)nc2ccccc21 | -24.5% (active) | -55.3% (active) | 45% | -48.8% (active) | 0.538% (active) | -39.4% (active) | -72.4% (active) | -4.99% (active) | -17.7% (active) | 
2 | COc1ccc(C(=O)/C=C/c2ccc(/C=C/c3cc(OC)c(OC)c(OC)c3)cc2)cc1 | 43.5% | 72.4% | 64.8% | 71% | 59.6% | 51.9% | 5.55% (active) | 36.3% | 67.7% | 
3 | O=[N+]([O-])c1cc(S(=O)(=O)OCC2CO2)ccc1Cl (stereo not drawn) | 96% | 110% | 82.2% | 111% | 109% | 125% | 85.9% | 101% | 106% | 
4 | CSc1nc(-c2cc3ccccc3o2)cc(-c2ccc(Cl)cc2)c1C#N | 44.8% | 39.1% | 82.2% | 69.8% | 24% | 10.3% | 25.6% | 32% | 90.3% | 
5 | O=S(=O)(NCCCNc1cc(-c2cn(-c3ccccc3)nc2-c2cccc(O)c2)ccn1)c1ccc(C(F)(F)F)cc1 | 43.9% | 49.6% | 49.8% | 50.9% | 22.2% | 29% | 69.7% | 35.1% | -8.06% (active) | 
6 | CC(C)N(Cc1ccc(CN(C(=O)CCl)C(C)C)cc1)C(=O)CCl | 19.8% | -2.93% (active) | 94.6% | -27.7% (active) | 35.8% | -65.4% (active) | -75.6% (active) | 57.4% | -85.1% (active) | 
7 | CN=S(=O)(NC(=O)c1ccc(Cl)cc1Cl)c1ccc(Br)s1 (stereo not drawn) | 104% | 93.8% | 113% | 105% | 98.6% | 65.9% | 102% | 89.5% | 105% | 
8 | COc1cccc(-c2nc3sccn3c2-c2ccnc(NCCCNS(=O)(=O)c3ccccc3)n2)c1 | 36.1% | 23.3% | 75.3% | 119% | 53.7% | 56.5% | 27.3% | 51.8% | 62.6% | 21.3%
9 | O=C1NCC(c2cc3ccccc3[nH]c2=O)Nc2ccccc21 (stereo not drawn) | 97.4% | 98.4% | 100% | 90.6% | 105% | 104% | 88.6% | 92.4% | 100% | 
10 | CCO/C=N/NC(=O)c1ccncc1 | 102% | 106% | 107% | 103% | 104% | 104% | 98% | 106% | 105% | 
11 | CCn1cc(C(=O)O)c(=O)c2cc(F)c(N3CCN(S(=O)(=O)c4cccc5ccccc45)CC3)cc21 | 0.0593% (active) | 21.9% | -14.5% (active) | 15.1% | 8.04% (active) | -8.49% (active) | -33.9% (active) | 3.78% (active) | 24.3% | -87.6% (active)
12 | CC(=O)Nc1ccc2c(c1)/C(=C\C=C/c1ccc([N+](C)(C)C)cc1)c1ccccc1-2 | 54.5% | 57.9% | 50.1% | 18.4% | 73.4% | 52% | 18.1% | 43.2% | 55.4% | 
13 | O=c1[nH]c(-c2cn(-c3ccc(Cl)cc3)nn2)nc2ccccc12 | 77.6% | 65.5% | 52.4% | 52.5% | 74.7% | 62.9% | 67.8% | 61.2% | 31.9% | 
14 | CN(C)CCCNC(=O)C(c1ccccc1)c1ccccc1 | 93.5% | 106% | 102% | 103% | 112% | 98% | 89.9% | 89.9% | 102% | 
15 | CCOC(=O)c1cc(/C(=N\O)c2cc(OC)c(OC)c(OC)c2)n2c(C)cccc12 | 59.3% | 78.8% | 59.2% | 36.2% | 15.3% | 54.6% | -3.5% (active) | 48% | 26.3% | 
16 | COc1cc(OC)c(C(=O)/C=C/c2ccc(C(F)(F)F)cc2)c(OC)c1 | 42.3% | 64.7% | 62% | 55.1% | 23.1% | 96.8% | 28.8% | 53.5% | 45.4% | 
17 | Cc1sc(N=Nc2ccc(N(C)C)cc2)[n+]([O-])c1C | 98.4% | 92.6% | 94.5% | 106% | 99.3% | 74.7% | 98.4% | 100% | 103% | 
18 | CCN(CC)CCCNc1nc(C)cc(Nc2ccc3nc(C)cc(N)c3c2)n1 | 93% | 104% | 95.5% | 81% | 110% | 97.5% | 93.3% | 81% | 97.8% | 
19 | Nc1c(C(=O)c2ccc(F)cc2)sc2nc3c(cc12)CCCC3 | 77.9% | 85.4% | 81.3% | 91.1% | 90.3% | 61.3% | -2.9% (active) | 70.9% | 85.3% | 
20 | CC(Br)C(Br)c1cc2c(cc1Br)OCO2 (stereo not drawn) | 96.4% | 99.3% | 87.5% | 68% | 126% | 106% | 87.2% | 72.4% |  | 
21 | O=S(=O)(NCCCNc1cc(-c2cn(-c3ccccc3)nc2-c2cccc(O)c2)ccn1)c1ccc(Br)cc1 | 25.2% | 22.2% | 20.7% | 15.8% | 5.69% (active) | -5.67% (active) | 25.6% | 17.4% | -9.38% (active) | 
22 | O=C(c1ccccc1)C(Cl)C(Cl)c1ccccc1 (stereo not drawn) | 86.7% | 7.49% (active) | 106% | 110% | 93.7% | 75.7% | -83.5% (active) | 92.7% | -17.8% (active) | 
23 | COc1cc(/C=C/C(=O)c2ccccc2O)ccc1OCCCOc1cc2c(cc1OC)C(=O)N1CCC[C@H]1C=N2 | 3.19% (active) | -3.94% (active) | -10.6% (active) | 9.86% (active) | -18.1% (active) | -27.4% (active) | -9.43% (active) | 6.93% (active) | -44.8% (active) | 
24 | C#CCN1C(=O)/C(=c2\sc3n(c2=O)C2C(NN=3)N(CC)C(=O)N2CC)c2ccccc21 (stereo not drawn) | 18.5% | 98% | 44.3% | -4.91% (active) | 5.2% (active) | 58.1% | 25% | 23.3% | 12% | 
25 | O=C(Nc1ccc(I)cc1)c1cc([N+](=O)[O-])ccc1O | 8.5% (active) | 45.9% | 29.7% | 23.8% | 33.7% | -6.55% (active) | -1.54% (active) | 44.1% | 39.6% | 
26 | Nc1ccc(S(=O)(=O)c2ccc(Cl)cc2)cc1 | 97.9% | 98% | 91.4% | 97.8% | 96% | 93.4% | 89.7% | 86.6% | 99% | 
27 | CC/C=C\C/C=C\C[C@H]1C/C=C2/C(=O)C=C[C@H]2C/C=C\CCC(=O)O1 | 7.93% (active) | -5.58% (active) | 53.1% | -23.6% (active) | -5.43% (active) | -10% (active) | -56% (active) | 25.2% | -6.65% (active) | -32.4% (active)
28 | N#CC1=C(N)n2nc(-c3ccncc3)nc2NC1c1cccc2ccccc12 (stereo not drawn) | 90.4% | 78.3% | 106% | 88.2% | 100% | 40.4% | 75.2% | 92.4% | 88% | 106%
29 | COc1ccc(/C=C2\Oc3cc(OCCN4CCCC4)ccc3C2=O)c(OC)c1 | 88.5% | 97.8% | 101% | 84.3% | 93.9% | 79.7% | 104% | 99.4% | 88.2% | 
30 | C=C1C(=O)O[C@H]2[C@H]1CC/C(COC(=O)NCCc1ccc(Br)cc1)=C\CC[C@@]1(C)O[C@@H]21 | 62.6% | 13.2% | 85.4% | 54.6% | 61.2% | 33.6% | -52.1% (active) | 77.8% | -52.9% (active) | 
